# MCF10A rereplic = DNA re-replication induction in MCF 10a cells; MCF 10A DNA re-replication, Hoechst nuclear intensity, 48 h; Potency, µM (titrated, usually from 46.1 µM), inactives show at the top dose activity, positive = re-replication, actives largely listed as activators; 350,000 tested, 2.9% active; AID 624296; also: % of control where 0% means no effect; nearly all actives have a fitted effect of over 50% in size
# KB-3-1 cytotox = KB-3-1 parental cell cytotoxicity; AID 1347075; Potency, µM (titrated, usually from 46.1 µM), most hits filed as cytotoxic; KB-3-1 viability, CellTiter-Glo ATP luminescence, 72 h; 400,000 tested, 1.4% active; also: % is scaled to controls: 0 for no effect and ±100 for the full control effect; nearly all actives have a fitted effect of over 60% in size
#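 KB-3-1 parental drug-naive adenocarcinoma cells in DMEM/10% FBS, incubated 72 h at 37 C with pin-transferred compounds across a concentration series. Viability by CellTiter-Glo luminescence; concentration-response curves fitted after normalization.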
# HT1080 IDH1KD tx = toxicity to HT-1080 IDH1 knockdown cells (counter line); HT-1080 IDH1 knockdown viability, ATP luminescence, 48 h; Potency, µM (doses to about 46.1 µM), inactives show top-dose activity, negative = toxicity, most hits filed as cytotoxic; 360,000 tested, 2% active;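 also: 0% = DMSO wells and -100% = cell-free medium wells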
#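 HT-1080-IDH1KD cells (IDH1 knocked down), 750/well in RPMI with 5% FBS, treated with compound 48 h at 37 degrees C. Viability by CellTiter-Glo luminescence, normalised to DMSO and no-cell wells; concentration-response curves classed.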
# SW480 rereplic = inducers of DNA re-replication in SW480 colon cancer cells; SW480 DNA re-replication, Hoechst DNA content imaging, 48 h; Potency, µM (top dose mostly 46.1 µM), for inactives: top-dose re-replication activation, hits mostly activators; 340,000 tested, 1.8% active; also: % of control where 0% means no effect; nearly all actives have a fitted effect of over 55% in size
#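 Image-based DNA-content assay: after two days of treatment, nuclei were labelled with the DNA dye Hoechst and imaged, and hits were compounds raising the count of nuclei showing high fluorescence intensity.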
# KB-V1 MDR tox = KB-V1 MDR subline cytotoxicity; 400,000 tested, 3.4% active; KB-V1 MDR cells viability, CellTiter-Glo, 72 h; AID 1347076; Potency, µM (top dose mostly 46.1 µM), actives largely listed as cytotoxic; also: % is scaled to controls: 0 for no effect and ±100 for the full control effect; nearly all actives have a fitted effect of over 60% in size
#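 qHTS viability screen in drug-selected KB-V1 MDR cells: 72 h compound treatment at 37 degrees C, ATP luminescence end point.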
# HT1080NT lethal = kills 2HG-producing HT-1080-NT fibrosarcoma cells; HT-1080-NT fibrosarcoma viability, CellTiter-Glo ATP luminescence, 48 h; Potency, µM (highest dose often 46.1 µM), for inactives: at the top dose activity, negative = less viability, usual class: cytotoxic; 360,000 tested, 1.6% active;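 also: NT is the 2HG producing partner of a matched IDH1 knockdown line; 0% = DMSO-treated cells and -100% = media-only wells without cells; nearly all actives have a fitted effect of over 55% in size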
#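 HT-1080-NT fibrosarcoma cells (2HG-overproducing), 750 cells/well in RPMI with 5% FBS, dosed after 2 h and incubated 48 h at 37C. CellTiter-Glo luminescence normalized to DMSO and no-cell wells; concentration-response curves fitted and classed.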
# Active calls of the source: *; i = inactive; ? = inconclusive; . = no result shown; ! = repeats disagree; [ ] = dose if it differs, or a comment. Sampled rows, rich in hits. Any-hit rate of the full collection: about 7.9%. Calls follow the shape of the dose curve; as a rule, active = well fitted curve in the direction sought with a large enough effect; inconclusive = small, poorly fitted or top-dose-only effect, or another doubt; inactive = no such curve, though single readings can be large; an effect the other way counts as inactive or inconclusive. Potency is read from the fitted curve at half-maximal effect.
SMILES,MCF10A rereplic,KB-3-1 cytotox,HT1080 IDH1KD tx,SW480 rereplic,KB-V1 MDR tox,HT1080NT lethal
CCC(c1nnnn1-c1ccc2c(c1)OCCO2)N1CCN(c2ncccc2C(F)(F)F)CC1 (stereo not given),.,?,?,.,?,-11.1%
Cc1sc2ncnc(OCC(=O)c3ccc(S(=O)(=O)N4CCCC4)cc3)c2c1C,5.8%,?,-16.2%,4.0%,4.61µM*,7.2%
CCOC(=O)c1ccc(NC(=O)c2nc[nH]c2C(=O)NC)cc1,-2.5%,i,1.2%,1.0%,i,0.8%
O=C(Cc1ccc2c(c1)OCCO2)N1CCN(S(=O)(=O)c2ccccc2C(F)(F)F)CC1,16.4%,i,3.8%,1.8%,20.6µM*,12.6%
COC(=O)c1ccc2c(=O)n(CCCCCC(=O)N3CCN(c4ccccc4)CC3)c(=O)[nH]c2c1,14.6µM*,?,-6.9%,-3.2%,?,4.0%
CC(C)OC(=O)C(=O)NNc1ccccc1,10.3µM*,?,9.2µM*,3.3%,i,7.31µM*
COCCNc1nnc(Cc2ccc(Cl)cc2)c(=O)[nH]1,4.2%,i,0.1%,4.3%,i,-5.0%
CCOc1cc(S(=O)(=O)NC2CC2)c(OCC)cc1-n1cnnn1,15.7%,i,2.6%,-10.6%,14.6µM*,14.9%
COc1ccc(CCNC(=O)c2cnc3ccccc3n2)cc1,-2.7%,i,-10.2%,-6.2%,i,-6.8%
O=C(CCCc1ccccc1)NCCc1ccc(F)cc1,1.0%,i,0.8%,-1.6%[9.22 µM],i,21.8%
Cc1nc(N)nc(N)c1/C=C/C(C)(C)c1ccc(Cl)cc1,?,?,0.0082µM*,5.2%,?,0.0291µM*
O=C(/C=C/c1cn(-c2ccccc2)nc1-c1cccc(Cl)c1)N1CCN(c2ccccn2)CC1,21.2%,?,-3.8%,6.1%,23.1µM*,-28.6%
COc1ccc(-c2csc(NC(=O)c3cc(C)oc3C)n2)cc1OC,?,?,-21.8%,?,?,-4.1%
COc1ccc(-c2cc(C)no2)cc1S(=O)(=O)N1CCOc2ccc(C)cc21,15.3%,i,-1.2%,?,i,1.4%
CCOC(=O)COc1ccc2nsnc2c1Cl,17.6%,i,-6.5%,10.6%,i,-4.3%
O=C(NCCCc1nc2ccccc2n1Cc1ccccc1)C1CCCCC1,.,i,.,.,i,.
Cc1c(C(=O)Nc2ccc3c(c2)OCCO3)sc2nc(-c3ccccc3)cn12,-0.6%,?,?,-1.5%,11.6µM*,?
CCN(Cc1ccc(OC)c(F)c1)C(=O)CCl,?,?,16.4µM*,16.4µM*,?,18.4µM*
COc1cccc(CN(C)C(=O)c2ccc3c(=O)n4c(nc3c2)CCC4)c1,1.3%,i,12.4%,-3.5%,i,11.0%
COc1cc(/C=C2\N=C(C)OC2=O)cc(OC)c1OC,2.2%,i,11.2%,2.1%,i,11.1%
COc1cc(C(=O)NCC(=O)N/N=C/c2cccs2)cc(OC)c1OC,3.8%,i,20.5%,-15.8%,?,14.6%
COc1cc2c(cc1OC)C(C)N(CCc1ccc(Cl)cc1)CC2 (stereo not given),?,i,?,-96.9%,?,11.6µM*
COc1ccc(NC(=O)Cn2c(C)csc2=O)c(OC)c1,-2.9%,i,3.0%,?,?,0.7%[9.24 µM]
COc1ccc(CCNC(=O)c2cccc(C(=O)NCCc3ccc(OC)cc3)n2)cc1,13.1%,i,1.2%,-3.4%,18.4µM*,0.7%
Cc1ccc(OCc2cc(C(=O)N(C)Cc3cnn(-c4ccccc4C)c3)no2)cn1,9.8%,18.4µM*,20.6µM*,1.5%,?,18.4µM*
SMILES,MCF10A rereplic,KB-3-1 cytotox,HT1080 IDH1KD tx,SW480 rereplic,KB-V1 MDR tox,HT1080NT lethal
CCCCc1c(C)nc(N2CCCC2)[nH]c1=O,-4.5%,i,10.7%,-17.0%,i,14.9%
CC1CCCN(S(=O)(=O)c2ccc3c(c2)n(C)c(=O)c(=O)n3C)C1 (stereo not given),13.9%,i,12.6%,-3.4%,i,20.0%
Cc1ccc(S(=O)(=O)CCC(=O)c2ccc(O)cc2O)cc1,18.4µM*,?,3.3%,?,i,-4.1%
Cn1c(N)c(C(=O)COC(=O)c2ccc(Cl)c(S(=O)(=O)N3CCCCC3)c2)c(=O)n(C)c1=O,?,i,8.3%,22.1%,20.6µM*,-2.5%
Cc1ccc(OCC(O)Cn2c(=N)n(CCN3CCCCC3)c3ccccc32)cc1 (stereo not given),?,20.6µM*,?,?,23.1µM*,16.4µM*
O=C(c1cccc(S(=O)(=O)N2CCCC2)c1)N1CCN(c2ccccc2F)CC1,23.5%,i,-5.5%,-3.7%,6.51µM*,0.3%
O=C(O)c1ccc(Cl)cc1Nc1nc2cc(Cl)ccc2o1,20.6µM*,16.4µM*,-2.9%,5.5%,16.4µM*,-11.4%
COC(=O)c1ccc(-n2c(C)cc(C(=O)CSc3ccc(NC(C)=O)cc3)c2C)cc1,?,i,-9.9%,-3.8%,?,-4.0%
COc1ccc(-c2csc3ncnc(Nc4cc(OC)cc(OC)c4)c23)cc1,.,i,.,.,i,.
FC(F)(F)c1cc(Sc2ccccc2)nc(-c2ccccn2)n1,-0.1%,i,?,?,?,12.6µM*
O=C1CCc2cc(S(=O)(=O)Nc3ccc4c(c3)CCC4)ccc2N1,.,i,.,.,i,.
CC(=O)Nc1cccc(OCC(=O)NC(C)c2ccc3ccccc3c2)c1 (stereo not given),22.3%,i,0.4%,-2.3%,?,-7.6%
CC(NCC(=O)NCCc1ccc(S(N)(=O)=O)cc1)c1ccc(F)cc1 (stereo not given),-5.4%,i,-2.1%,25.9µM*,i,-2.5%
Cn1cnnc1SCC(=O)Nc1ccc(Cl)cc1,1.6%,i,-0.3%,-50.0%,i,2.9%
O=C(NCc1cccs1)C1CC(c2ccc(Cl)c(Cl)c2)=NO1 (stereo not given),2.31µM*,i,-24.7%,-3.6%,i,-27.6%
O=C(NCCC1=CCCCC1)c1c(O)nc2sccn2c1=O,18.3%,?,-22.7%,0.1%,5.17µM*,-21.2%
CN(C)c1ncnc2c1C(c1ccccc1)C(C)(C)O2 (stereo not given),3.4%,i,9.0%,-0.7%,18.4µM*,9.3%
Cc1cccc(OCCNc2cc(N3CCOCC3)ccc2[N+](=O)[O-])c1,-5.8%,i,?,-6.5%,i,?
Cc1ccc(-c2nc3ccccc3o2)cc1NC(=S)NC(=O)c1cccs1,?,i,3.1%,-4.6%,i,14.6%
